Counter-ions that a name gives are not always drawn.
Test system: MDA-MB-468
Experiment: phospho-S6 immunofluorescence (DAPI-normalised), per-plate z-score; higher = higher phospho-S6 signal (less pathway suppression)
Details: 24 h
Procedure: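 GPCR-targeted compound library (MedChemExpress HY-L006) tested on MDA-MB-468 PTEN-null TNBC cells in 384-well plates at 0.1, 1 or 10 uM, combined with vehicle, GDC0941 450 nM or lapatinib 1 uM, for 24 h. Phospho-S6 (S240/244) immunofluorescence normalised to DAPI and expressed as a per-plate z-score; values are the mean of biological triplicates.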

Compound | phospho-S6 immunofluorescence (z-score) (co-treatment: GDC0941 450 nM) | phospho-S6 immunofluorescence (z-score) (co-treatment: lapatinib 1 uM) | phospho-S6 immunofluorescence (z-score) (co-treatment: vehicle)
CC(C)NCC(O)c1ccc(NS(C)(=O)=O)cc1 (configuration not stated) [Sotalol (hydrochloride)] (compound 10 µM) | 1.31 | 1.24 | 0.37
N[C@@H](Cc1ccc(O)c(O)c1)C(=O)O (compound 10 µM) | -0.94 | -0.12 | -0.55
CN(C)N(C)C(=O)[C@@]1(Cc2ccccc2)CCCN(C(=O)[C@@H](Cc2c[nH]c3ccccc23)NC(=O)C(C)(C)N)C1 [Anamorelin (hydrochloride)] (compound 10 µM) | -1.14 | -0.96 | -0.1
CC(=O)OC(C)C[N+](C)(C)C (configuration not stated) [Methacholine (chloride)] (compound 10 µM) | 0.63 | 0.47 | 1
CC[C@H](C)[C@@H]1NC(=O)[C@H](Cc2ccc(OC)cc2)NC(=O)CCCSC[C@@H](C(=O)N2CCC[C@H]2C(=O)N[C@@H](CC(C)C)C(=O)NCC(N)=O)NC(=O)[C@H](CC(N)=O)NC(=O)[C@H](CCC(N)=O)NC1=O [Carbetocin] (compound 10 µM) | 0.31 | -0.07 | 0.3
CCCCCNC(=N)N/N=C/c1c[nH]c2ccc(OC)cc12 [Tegaserod (maleate)] (compound 10 µM) | -6 | -12.1 | -10.3
CCN(CC)CCNC(=O)c1cc(Cl)c(N)cc1OC [Metoclopramide (hydrochloride hydrate)] (compound 10 µM) | -0.35 | 0.77 | 0.05
COCCCN1CCC(NC(=O)c2cc(Cl)c(N)c3c2OCC3)CC1 [Prucalopride (succinate)] (compound 10 µM) | -1.08 | -0.3 | -1.84
CN(C)CC/C=C1/c2ccccc2COc2ccc(CC(=O)O)cc21 [Olopatadine (hydrochloride)] (compound 10 µM) | 0.01 | 0.08 | -0.35
CN1CCC(=C2c3ccccc3CCc3cccnc32)CC1 [Azatadine (dimaleate)] (compound 10 µM) | 0 | 0.29 | -0.32
C[N+]1(C)[C@@H]2C[C@@H](OC(=O)C(O)(c3cccs3)c3cccs3)C[C@H]1[C@@H]1O[C@@H]12 [Tiotropium (Bromide)] (compound 10 µM) | -0.58 | 0.42 | -0.69
Cc1c(C(=O)NN2CCCCC2)nn(-c2ccc(Cl)cc2Cl)c1-c1ccc(Cl)cc1 [Rimonabant (Hydrochloride)] (compound 10 µM) | -3.49 | -4.25 | -5.97
CNCC(O)c1ccc(O)c(O)c1 [L-Epinephrine] (compound 10 µM) | 0.44 | 2.36 | -0.3
CC(CN(C)C)CN1c2ccccc2CCc2ccccc21 (configuration not stated) [Trimipramine (maleate)] (compound 10 µM) | -1.05 | -2.53 | -0.39

From the supplement of paper PMC7411640
